Results as given in the supplement of paper PMC9254222.
Whole data set: some 1,100 compounds, median “Renilla luciferase signal (cell health) relative to plate median” near 0.97, cut for the highest 2% near 1.6. Shown is part of a subset that was picked to be rich in the highest values.

System: HEK293T (UBE3A T485A transfected, BAR Wnt reporter)
Assay: Renilla luciferase signal (cell health) relative to plate median (fold (linear ratio)); higher = higher Renilla signal
Conditions: 24 h
Outline: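 HEK293T cells were grown in DMEM with 10% FBS at 37°C and 5% CO2, at 4500 cells/well in white 384-well plates. They were transfected with a BAR firefly luciferase Wnt reporter, TK-Renilla and an expression plasmid using Fugene 6. Four hours later, robots dosed the chemicals at 0.01–100 uM for 24 h, followed by Dual-Glo luciferase readout. Wnt activity (firefly/Renilla ratio) and cell health (raw Renilla) were median-centred per plate, averaged over four biological replicates.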

Row | Compound | Renilla luciferase signal (concentration: 0.1 uM) | Renilla luciferase signal (concentration: 1 uM) | Renilla luciferase signal (concentration: 10 uM) | Renilla luciferase signal (concentration: 100 uM) | Renilla luciferase signal (concentration: 0.01 uM)
1 | COc1ccc(-c2ccc(=N)n(CCCC(=O)O)n2)cc1 | 0.914 | 0.864 | 0.935 | 1.38 | 0.946
2 | Cc1cc(SC2=C(O)C[C@@](CCc3ccc(N)cc3)(C(C)C)OC2=O)c(C(C)(C)C)cc1CO | 0.926 | 1.01 | 0.952 | 0.324 | 
3 | CCCOC(=O)NCCCN(C)C.Cl [Propamocarb hydrochloride] | 0.992 | 0.949 | 0.972 | 1.17 | 0.977
4 | CC(C)(O)c1ccc(CNC(=O)c2cccnc2Oc2ccc3nonc3c2)cc1 | 0.961 | 0.975 | 0.999 | 0.124 | 
5 | CCOc1cccc(-n2cc(C(=O)N3CCN(c4cc(C(=O)[O-])c5ccccc5c4)CC3)nc2-c2ccc(C)cc2)c1.[Na+] | 0.869 | 0.966 | 0.903 | 0.0785 | 
6 | CCOC(=O)C(C)Oc1ccc(Oc2cnc3cc(Cl)ccc3n2)cc1 (stereo not given) [Quizalofop-ethyl] | 0.758 | 0.993 | 0.953 | 1.88 | 1.1
7 | CC(C)(C)c1cc(O)ccc1O [tert-Butylhydroquinone] | 0.651 | 0.859 | 0.989 | 0.227 | 
8 | C#C[C@]1(O)CC[C@H]2[C@@H]3CCC4=CC(=O)CC[C@@H]4[C@H]3CC[C@@]21C [Norethindrone] | 0.942 | 0.982 | 0.94 | 0.294 | 
9 | O=[N+]([O-])c1ccc([O-])cc1.[Na+] [Sodium 4-nitrophenolate] | 0.98 | 0.86 | 0.924 | 0.669 | 
10 | CC(=O)c1ccccc1 [Acetophenone] | 0.867 | 0.964 | 0.94 | 1.11 | 
11 | Cc1nc(C)nc(N2C[C@@H](C)N(c3ccnc([C@@H](C)O)n3)[C@@H](C)C2)n1 | 0.951 | 1.05 | 1.15 | 1.28 | 
12 | CC(=O)O[C@]1(C(C)=O)CC[C@H]2[C@@H]3C=C(Cl)C4=CC(=O)[C@@H]5C[C@@H]5[C@]4(C)[C@H]3CC[C@@]21C [Cyproterone acetate] | 1.06 | 0.965 | 0.849 | 0.603 | 
13 | COc1cccc(-c2ccc(/C=C\CN3CCCCCC3)cc2Cl)c1.Cl | 1.01 | 1.16 | 1.14 | 2.06 | 
14 | CCCCCOC(=O)COc1cc(N2C(=O)C3=C(CCCC3)C2=O)c(F)cc1Cl [Flumiclorac-pentyl] | 0.9 | 1.01 | 0.974 | 1.62 | 0.938
15 | OCC(CO)(CO)CO [Pentaerythritol] | 0.898 | 1.02 | 1.08 | 2.01 | 
16 | COC(=O)CCCCC(=O)OC [Dimethyl adipate] | 0.854 | 0.917 | 0.874 | 1.11 | 
17 | CN(C)C(=O)Nc1ccc(Cl)c(Cl)c1 [Diuron] | 1.11 | 1.06 | 0.951 | 0.328 | 0.747
18 | CC(C)CC(C)(O)C#CC(C)(O)CC(C)C (stereo not given) [2,4,7,9-Tetramethyl-5-decyne-4,7-diol] | 0.987 | 0.919 | 0.966 | 0.295 | 
19 | CCCCC(CC)CO (stereo not given) [2-Ethyl-1-hexanol] | 0.758 | 0.775 | 0.504 | 1.25 | 
20 | CCc1cc(C2=C(C(=O)[O-])N(c3ccccc3C(F)(F)F)S(=O)(=O)c3ccccc32)cc2c1OCO2.[K+] [Fandosentan potassium salt] | 1.01 | 1.1 | 0.887 | 0.331 | 
21 | CC(C)CC(C=O)NC(=O)C(CC(C)C)NC(=O)C(CC(C)C)NC(=O)OCc1ccccc1 (stereo not given) | 0.675 | 0.0628 | 0.00775 | 0.00453 | 0.694

Row | Compound | Renilla luciferase signal (concentration: 0.1 uM) | Renilla luciferase signal (concentration: 1 uM) | Renilla luciferase signal (concentration: 10 uM) | Renilla luciferase signal (concentration: 100 uM) | Renilla luciferase signal (concentration: 0.01 uM)
22 | CC[C@H]1CC[C@H](NCc2cc3c(cc2OC)[C@H]2C[C@H]2C(=O)N3C)[C@H](c2ccccc2)N1 | 0.925 | 0.69 | 0.042 | 0.0275 | 
23 | NC(=O)N/N=C/c1ccc([N+](=O)[O-])o1 [Nitrofurazone] | 1.03 | 1.13 | 1.44 | 0.334 | 
24 | CCN(CC)C(=O)c1cc(S(=O)(=O)Cc2ccccc2)c(N2CCC(c3ccccc3)CC2)cc1N(CC)CCN(C)C.O=C(O)C(F)(F)F [HMR1171 trifluoroacetate (1:1)] | 0.802 | 0.767 | 0.648 | 0.249 | 
25 | O=C(O)Cc1cc(I)c(Oc2cc(I)c(O)c(I)c2)c(I)c1 [Tetrac] | 1.07 | 1.06 | 1.11 | 1.28 | 
26 | CCCCCC(=O)O [Hexanoic acid] | 1.26 | 1.16 | 1.24 | 1.41 | 
27 | Cc1cn([C@H]2C=C[C@@H](CO)O2)c(=O)[nH]c1=O [Stavudine] | 0.957 | 1.07 | 0.973 | 0.903 | 
28 | O=c1ccc2ccccc2o1 [Coumarin] | 1.21 | 1.07 | 1.11 | 1.15 | 
29 | c1ccc2c(c1)ccc1ccccc12 [Phenanthrene] | 0.817 | 0.792 | 0.858 | 0.898 | 
30 | COc1cc(C=O)ccc1O [4-Hydroxy-3-methoxybenzaldehyde] | 0.805 | 0.833 | 0.848 | 0.902 | 
31 | Cc1ccc(S(=O)(=O)NC(=O)NN2CCCCCC2)cc1 [Tolazamide] | 0.729 | 0.841 | 0.872 | 1.19 | 
32 | O=C(O)CCCCC(=O)O [Hexanedioic acid] | 0.851 | 0.762 | 0.865 | 1.08 | 
33 | O=C(O)c1cccc(C[C@@H]2COc3ccc(OCc4nc5cc(F)ccc5s4)cc3[C@@H]2O)c1 | 1.04 | 1.05 | 1.17 | 0.94 | 
34 | CCCCCCCCC(=O)O [Nonanoic acid] | 0.743 | 0.854 | 0.901 | 0.975 | 
35 | CCCCN1C(=O)[C@@H]([C@H](O)C2CCCCC2)NC(=O)C12CCN(Cc1ccc(Oc3ccc(C(=O)O)cc3)cc1)CC2.Cl [Aplaviroc hydrochloride] | 0.995 | 1.01 | 1.04 | 2.23 | 
36 | CN(C)[C@@H]1C(O)=C(C(N)=O)C(=O)[C@@]2(O)C(O)=C3C(=O)c4c(O)cccc4[C@@](C)(O)[C@H]3[C@H](O)[C@@H]12.O.O [Oxytetracycline dihydrate] | 0.636 | 0.879 | 0.861 | 0.964 | 0.781
37 | Cc1c(C)c2c(c(C)c1O)CCC(C)(COc1ccc(CC3SC(=O)NC3=O)cc1)O2 (stereo not given) [Troglitazone] | 0.923 | 0.982 | 0.892 | 0.0852 | 
38 | Nc1ccc(S(=O)(=O)c2ccc(N)cc2)cc1 [Dapsone] | 1.03 | 1.07 | 1.2 | 1.03 | 
39 | COc1cc(C(C)C)c2c(c1)S(=O)(=O)N(COc1cc(=O)n3cccc(OCCN4CCCCC4)c3n1)C2=O | 1.26 | 1.3 | 1.21 | 0.497 | 
40 | C=CCCCCCCCCCCCC [1-Tetradecene] | 1.14 | 1.17 | 0.992 | 1.23 | 
41 | CCOc1ccc2c(c1)C(C)=CC(C)(C)N2 [Ethoxyquin] | 1 | 1.01 | 0.86 | 0.0339 | 
42 | O=C1OC(=O)C2C3C=CC(C3)C12 (stereo not given) [2-Norbornene-5,6-dicarboxylic anhydride] | 0.885 | 0.853 | 0.966 | 1.39 | 

Row | Compound | Renilla luciferase signal (concentration: 0.1 uM) | Renilla luciferase signal (concentration: 1 uM) | Renilla luciferase signal (concentration: 10 uM) | Renilla luciferase signal (concentration: 100 uM) | Renilla luciferase signal (concentration: 0.01 uM)
43 | CSC(=O)c1cccc2nnsc12 [Acibenzolar-S-methyl] | 1.18 | 1.05 | 1.07 | 1.8 | 0.985
44 | Sc1nc2ccccc2s1 [2-Mercaptobenzothiazole] | 0.981 | 0.791 | 0.768 | 0.92 | 
45 | Cc1cc(NC(=O)C(=O)O)cc(C)c1Oc1ccc(O)c2c1CCC2 | 1.12 | 1.12 | 0.767 | 1.03 | 
46 | Nc1ccc2c(c1)C(=O)c1ccccc1C2=O [2-Aminoanthraquinone] | 1.16 | 0.898 | 0.829 | 0.621 | 
47 | CCc1nc(N)nc(N)c1-c1ccc(Cl)cc1 [Pyrimethamine] | 1.11 | 1.06 | 1.07 | 0.0813 | 
48 | Nc1cccc2c(N)cccc12 [1,5-Naphthalenediamine] | 0.805 | 0.822 | 0.856 | 0.73 | 
49 | C=CCc1ccc(OC)c(OC)c1 [Methyleugenol] | 0.897 | 0.832 | 0.797 | 0.924 | 
50 | CC(=O)OC1CC(C)OC(C)O1 (stereo not given) [Dimethoxane] | 1.23 | 1.1 | 1.26 | 1.63 | 
51 | Cc1ccc(C)c(O)c1 [2,5-Dimethylphenol] | 1.01 | 0.973 | 1.14 | 1.28 | 
52 | c1ccc2occc2c1 [2,3-Benzofuran] | 0.785 | 0.78 | 0.808 | 1.07 | 
53 | O=C1CN(N=Cc2ccc([N+](=O)[O-])o2)C(=O)N1 [Nitrofurantoin] | 0.891 | 1.01 | 1.69 | 0.345 | 
54 | CCCCCCCCCCCCN1CCCC1=O [1-Dodecyl-2-pyrrolidinone] | 0.846 | 0.856 | 0.929 | 0.883 | 
55 | CC(C)c1cccc(C(C)C)c1 [1,3-Diisopropylbenzene] | 1.12 | 1.28 | 1.17 | 1.7 | 
56 | O=c1c(-c2ccc(O)cc2)coc2cc(O)cc(O)c12 [Genistein] | 0.604 | 0.77 | 0.58 | 1.01 | 0.617
57 | O.O=C1[N-]S(=O)(=O)c2ccccc21.[Na+] [Sodium saccharin hydrate] | 1.05 | 1.15 | 1.35 | 1.71 | 
58 | Cc1c(C)c2c(c(C)c1O)CCC(C)(CCCC(C)CCCC(C)CCCC(C)C)O2 (stereo not drawn) [Vitamin E (alpha-tocopherol)] | 1.02 | 0.963 | 1.28 | 1.99 | 1.15
59 | C=CCOC(Cn1ccnc1)c1ccc(Cl)cc1Cl (stereo not given) [Imazalil] | 0.885 | 0.939 | 0.777 | 0.0667 | 0.797
60 | CCOCCOCCO [2-(2-Ethoxyethoxy)ethanol] | 0.939 | 1.02 | 0.906 | 1.17 | 
61 | CN(C)CCOC(c1ccccc1)c1ccccc1.Cl [Diphenhydramine hydrochloride] | 0.825 | 0.842 | 0.836 | 0.491 | 
